# Measurements as given in PubChem BioAssay (EPA / NIEHS).
# Inconclusive results are not listed. The source made the active and inactive calls. Rule for the calls, unless noted: active = hit-call score of the fitted dose curve at least 0.9, where 1 is the maximum; inactive = score below 0.9.
# What was measured:
# [1] = UKN5_HCS_SBAD2_neurite_outgrowth: University of Konstanz (UKN) Leist Lab Neurite Outgrowth Assay in human iPSC-derived immature Dorsal Root Ganglia Neurons (UKN5) (AID 2284070); conditions: actives raise or lower the signal
# In short: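 Neurite outgrowth is quantified as calcein-AM-labelled neurite area in human iPSC-derived peripheral neurons treated for 24 h, starting 1 h after plating in medium with CHIR99021 (1.5 uM), SU5402 (5 uM) and DAPT (5 uM).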
# [2] = CCTE_Shafer_MEA_dev_AB: CCTE's Alamar Blue Assay for Cytotoxicity in the Neural Network Formation Assay, Shafer Lab (AID 2284083; active = hit-call score of the fitted dose curve at least 0.9, where 1 is the maximum;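 note: resazurin reduction fluorescence as viability of cultured neurons; twelve days of exposure from plating with re-dosing on DIV 5 and 9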)
# In short: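 Cytotoxicity companion to the developmental MEA: primary rat cortical neurons, 12-day exposure starting day 0, compound refreshed DIV 5 and 9; resazurin fluorescence, fitted against DMSO vehicle.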
# [3] = CCTE_Shafer_MEA_dev_mutual_information_norm: CCTE's Neural Network Formation Assay for Mutual Information Normalization, Shafer Lab (AID 2284091)
# In short: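 Neurons from rat cortex were seeded at 1.5 x 10^5 cells/well onto PEI-coated MEAs in a laminin drop, then exposed to compound from day 0 for twelve days. Network recordings on four days gave mutual information, summarised by AUC relative to DMSO.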
# [4] = CCTE_Shafer_MEA_dev_correlation_coefficient_mean: CCTE's Neural Network Formation Assay for Mean Correlation Coefficient, Shafer Lab (AID 2284093);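 note: well mean pairwise spike train correlation integrated as AUC over recording days 5 to 12; potency fitted for loss of correlation relative to DMSO vehicle wells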
# In short: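 Extracellular firing from rat cortical networks on 48-well MEAs, DMSO-referenced, negative fitting direction. Compound present from plating to DIV12; mean pairwise correlation per well integrated over DIV5–12 recordings by trapezoidal AUC.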
# [5] = UKN2_HCS_IMR90_neural_migration: University of Konstanz (UKN) Leist Lab Neural Crest Cell Migration Assay in human induced IMR90 Pluripotent Stem Cells (UKN2) (AID 2284204); conditions: actives raise or lower the signal
# In short: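 Stopper-exclusion migration (cMINC), human iPSC-derived neural crest cells; N2-S + EGF/FGF; compound added 24 h post-stopper removal, 24 h exposure. Readout: calcein-AM/Hoechst 30 min, HCS fluorescence imaging; bidirectional fitting, DMSO baseline.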
# [6] = UKN4_HCS_LUHMES_neurite_outgrowth: University of Konstanz (UKN) Leist Lab Neurite Outgrowth Assay in human LUHMES cells (UKN4) (AID 2284206); conditions: actives raise or lower the signal
# In short: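 Neurite area in dopaminergic-model LUHMES neurons is measured by high-content imaging of calcein-AM after 24 h treatment starting shortly after day-2 replating; Hoechst staining tracks viability.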
# [7] = IUF_NPC1b_proliferation_BrdU_72hr: Leibniz Research Institute for Environmental Medicine (IUF) 72-hour Neural Progenitor Cell Bromodeoxyuridine (BrdU) Proliferation Assay (NPC1b) (AID 2284207)
# In short: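 Luminescent BrdU ELISA measured DNA synthesis during the last 16 h of a 72 h exposure of primary human neural progenitor spheres grown with EGF and FGF. Signal was fitted relative to DMSO controls.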
# [8] = IUF_NPC1a_proliferation_area_72hr: Leibniz Research Institute for Environmental Medicine (IUF) 72-hour Neural Progenitor Cell Proliferation Area Assay (NPC1a) (AID 2284208)
# In short: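 Proliferation read as increase in sphere area by phase-contrast imaging over 72 h continuous compound exposure (no renewal) of hNPC spheres grown with EGF/FGF at 37C, 5% CO2. Growth-factor withdrawal served as positive control; DMSO as baseline.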
# [9] = IUF_NPC1_viability_72hr: Viability Assessment at 72 hours in the Leibniz Research Institute for Environmental Medicine (IUF) Neural Progenitor Cell Proliferation Assay (NPC1) (AID 2284209)
# In short: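 Three-day continuous exposure of human neural progenitor spheres under EGF/FGF-driven proliferation; cell viability scored by alamar blue signal versus DMSO.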
# [10] = UKN4_HCS_LUHMES_cell_viability: Viability Assessment in the University of Konstanz (UKN) Leist Lab Neurite Outgrowth Assay in human LUHMES cells (UKN4) (AID 2284232)
# In short: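 Measured in replated, 2-day-differentiated LUHMES cells treated 24 h; stained 30 min with H-33342 and calcein-AM before high-content imaging.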
# [11] = UKN2_HCS_IMR90_cell_viability: Viability Assessment in the University of Konstanz (UKN) Leist Lab Neural Crest Cell Migration Assay in human induced IMR90 Pluripotent Stem Cells (UKN2) (AID 2284233);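 note: cells exposed to compound for 24 h after a 24 h migration phase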
# In short: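 Viability read as calcein-AM fluorescence by high-content imaging, Hoechst co-stain, 30 min. Human iPSC (IMR90) neural crest cells had migrated 24 h into stopper-defined gaps before 24 h chemical exposure. Fitted bidirectionally relative to DMSO.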
# [12] = IUF_NPC2c_oligodendrocyte_migration_120hr: Leibniz Research Institute for Environmental Medicine (IUF) 120-hour Neural Progenitor Cell Migration Assay for Oligodendrocyte Migration (NPC2c) (AID 2284297);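 note: O4-positive oligodendrocyte migration distance divided by radial glia migration distance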
# In short: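 Exposure runs 5 days from differentiation onset at 37C, seven concentrations plus solvent control, DMSO at most 0.1%, applied to primary hNPC spheres on laminin. After fixation, O4 immunostaining gives oligodendrocyte distance from the sphere core, relative to radial glia migration.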
# [13] = IUF_NPC2a_radial_glia_migration_120hr: Leibniz Research Institute for Environmental Medicine (IUF) 120-hour Neural Progenitor Cell Migration Assay for Radial Glia Migration (NPC2a) (AID 2284298)
# In short: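 Migration distance in um, sphere core edge to migration-area edge, derived by nuclei-density algorithm from Hoechst images after 120 h compound exposure. Primary hNPC spheres differentiated on poly-D-lysine/laminin in N2 medium, 37C; medium half-replaced day 3.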
# [14] = IUF_NPC2a_radial_glia_migration_72hr: Leibniz Research Institute for Environmental Medicine (IUF) 72-hour Neural Progenitor Cell Migration Assay for Radial Glia Migration (NPC2a) (AID 2284299)
# In short: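 Spheres of human primary neural progenitors migrate on poly-D-lysine/laminin under compound exposure at 37C, 5% CO2. The 72 h radial glia migration distance comes from brightfield images, measured manually.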
# [15] = IUF_NPC2b_neuronal_migration_120hr: Leibniz Research Institute for Environmental Medicine (IUF) 120-hour Neural Progenitor Cell Migration Assay for Neuron Migration (NPC2b) (AID 2284300)
# In short: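 TUBB3-positive neurons are imaged after 120 h of differentiation, and their mean distance from the sphere edge is normalised to radial glia migration. Single 0.3 mm fetal hNPC spheres on poly-D-lysine/laminin received 7 compound concentrations, ≤0.1% DMSO, refreshed at day 3.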
# [16] = IUF_NPC3_neuronal_differentiation_120hr: Leibniz Research Institute for Environmental Medicine (IUF) 120-hour Neuronal Differentiation Assay (NPC3) (AID 2284301)
# In short: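 hNPC spheres, PDL/laminin, DMEM/F12 3:1 + 1% N2, 37C, 5% CO2; 7 concentrations + solvent control, 5 d exposure, half-change day 3. Fix 120 h; TUBB3/Hoechst ICC, CNN neuron calling; % neurons vs nuclei, DMSO-normalized.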
# [17] = IUF_NPC5_oligodendrocyte_differentiation_120hr: Leibniz Research Institute for Environmental Medicine (IUF) 120-hour Oligodendrocyte Differentiation Assay (NPC5) (AID 2284304; active = hit-call score of the fitted dose curve at least 0.9, where 1 is the maximum;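 note: primary human fetal neural progenitor spheres plated to migrate and differentiate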)
# In short: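 Oligodendrocyte differentiation scored as O4-positive cells, found by CNN image analysis, as percent of Hoechst-stained nuclei in the migration area. Scoring followed 5 days of exposure of plated hNPC neurospheres differentiating in DMEM/F12 N2 medium at 37C, with compound refreshed at day 3.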
# [18] = IUF_NPC4_neurite_area_120hr: Leibniz Research Institute for Environmental Medicine (IUF) 120-hour Neuronal Morphology Assay for Neurite Area (NPC4) (AID 2284305; active = hit-call score of the fitted dose curve at least 0.9, where 1 is the maximum)
# In short: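 hNPC spheres on PDL/laminin, N2 medium, 37C/5% CO2; dosed day 0, half-medium refresh day 3; fixed 120 h; TUBB3/Hoechst ICC, high-content imaging; neurite area = mean pixels per neuron (nuclei excluded); DMSO baseline, max 0.1%.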
# [19] = IUF_NPC2-5_cytotoxicity_72hr: Cytotoxicity Assessment at 72 hours in the Leibniz Research Institute for Environmental Medicine (IUF) Neural Progenitor Cell Migration and Differentiation Assay for Cytotoxicity (NPC2-5) (AID 2284306; active = hit-call score of the fitted dose curve at least 0.9, where 1 is the maximum;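 note: LDH release into supernatant measured by resorufin fluorescence marking membrane damage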)
# In short: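 hNPC spheres (0.3 mm), PDL/laminin, DMEM/F12 3:1 + 1% N2; cpd from d0, 7 concs + SC, DMSO max 0.1%; half-medium refresh d3. Readout: supernatant LDH via resorufin fluorescence (RFU), 72 h; gain-of-signal fit.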
# [20] = IUF_NPC2-5_cytotoxicity_120hr: Cytotoxicity Assessment at 120 hours in the Leibniz Research Institute for Environmental Medicine (IUF) Neural Progenitor Cell Migration and Differentiation Assay (NPC2-5) (AID 2284307; active = hit-call score of the fitted dose curve at least 0.9, where 1 is the maximum)
# In short: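 Membrane-integrity loss measured as LDH activity in medium supernatant via resazurin-to-resorufin fluorescence after 120 h exposure. hNPC spheres from GW 16-19 fetal cortex differentiated on poly-D-lysine/laminin, 37C, medium half-refreshed day 3; seven concentrations, DMSO max 0.1%.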
# [21] = IUF_NPC2-5_cell_number_120hr: Cell Number Assessment at 120 hours in the Leibniz Research Institute for Environmental Medicine (IUF) Neural Progenitor Cell Migration and Differentiation Assay (NPC2-5) (AID 2284308);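 note: count of Hoechst-stained nuclei in migration zone around plated human neural progenitor spheres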
# In short: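 Counting of all Hoechst-stained nuclei in the migration area at 120 h, versus DMSO control. Primary hNPC spheres differentiated on poly-D-lysine/laminin in N2 medium at 37C, dosed from day 0 (7 concentrations, DMSO ≤0.1%), half-refed day 3.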
# [22] = IUF_NPC2-5_viability_120hr: Viability Assessment at 120 hours in the Leibniz Research Institute for Environmental Medicine (IUF) Neural Progenitor Cell Migration and Differentiation Assay (NPC2-5) (AID 2284312)
# In short: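 Human fetal neural progenitor spheres (0.3 mm) plated on poly-D-lysine/laminin in N2 differentiation medium, exposed 120 h with half-medium refresh at day 3. Viability by alamar blue resazurin fluorescence; 7 concentrations, DMSO max 0.1%.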
# [23] = IUF_NPC1_cytotoxicity_72hr: Cytotoxicity Assessment at 72 hours in the Leibniz Research Institute for Environmental Medicine (IUF) Neural Progenitor Cell Proliferation Assay (NPC1) (AID 2284332; active = hit-call score of the fitted dose curve at least 0.9, where 1 is the maximum;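 note: rising LDH signal means more cytotoxicity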)
# In short: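 Readout is fluorescence from LDH-dependent resazurin conversion, sampled from culture medium after compound contact lasting 72 h. Each well holds one 0.25-0.35 mm human progenitor sphere kept at 37C, 5% CO2 with EGF and FGF.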
smiles,measurement,setting,value
Brc1ccc(Oc2cc(Br)c(Br)cc2Br)c(Br)c1,outcome,[1],inactive
same,AC50,[2],13.6 µM (active)
same,outcome,[3],inactive
same,AC50,[4],10 µM (active)
same,outcome,[5],inactive
same,AC50,[6],13.4 µM (active)
same,outcome,[7],inactive
same,outcome,[8],inactive
same,outcome,[9],inactive
same,outcome,[10],inactive
same,outcome,[11],inactive
same,outcome,[12],inactive
same,outcome,[13],inactive
same,outcome,[14],inactive
same,outcome,[15],inactive
same,outcome,[16],inactive
same,outcome,[17],inactive
same,outcome,[18],inactive
same,outcome,[19],inactive
same,outcome,[20],inactive
same,outcome,[21],inactive
same,outcome,[22],inactive
same,outcome,[23],inactive
